Assay results reported in the supplement of paper PMC13380429.

Legend:
[1] = tested on: Vero E6 infected with SARS-CoV-2; assay: morphology score (similarity to uninfected cells); higher = more like uninfected cells; settings: 24 h
[2] = tested on: Vero E6 infected with SARS-CoV-2; assay: SARS-CoV-2 infection rate relative to infected DMSO; higher = more infection, active = 60 or less; settings: 24 h

SMILES	morphology score [1]	SARS-CoV-2 infection rate [2]
c1ccc(-c2nc(CN3CCN(c4ncccn4)CC3)c[nH]2)cc1 (10 µM)	-0.0694	107% (inactive)
C#CC[C@H](c1nc2cc(Cl)ccc2c(=O)n1Nc1ccccc1)N(CCCN)C(=O)c1cccc(Cl)c1F (0.833333 µM)	-0.0173	112% (inactive)
Oc1ccc(OC2CCCCO2)cc1 (configuration not stated) [deoxyarbutin] (10 µM)	0.198	97% (inactive)
O=C(O)[C@H](Cc1ccc(Nc2nccc3ccncc23)cc1)NC1=C(Br)C(=O)C12CCCCC2 (10 µM)	0.0401	98% (inactive)
COc1ccc(Cc2cnc(N)nc2N)cc1OC [diaveridine] (10 µM)	0.191	101% (inactive)
O=C(Nc1cnccc1Cl)N1CCN(Cc2ccc3c(c2)OC(F)(F)O3)CC1 (10 µM)	0.0915	106% (inactive)
O=C(O)c1cc(N2N=C(C(F)(F)F)/C(=C/c3ccc(-c4ccccc4)o3)C2=O)ccc1Cl (10 µM)	0.185	97% (inactive)
C=C(c1ccccc1OCc1cccc(Cl)c1)n1ccnc1 [croconazole] (10 µM)	0.0614	104% (inactive)
O=C(Nc1ccc(N2CCC(C(=O)N3CCOCC3)CC2)cc1)c1cnc(Oc2ccccc2)nc1 (10 µM)	-0.02	114% (inactive)
CC(=O)OCC(=O)[C@@]1(O)CC[C@H]2[C@@H]3CCC4=CC(=O)C=C[C@]4(C)[C@H]3[C@@H](O)C[C@@]21C [prednisolone-acetate] (10 µM)	-0.148	108% (inactive)
N#C/C(=C\c1ccc(O)c(O)c1)C(N)=O [tyrphostin-AG-99] (10 µM)	0.0858	106% (inactive)
NS(=O)(=O)c1cc(C2(O)NC(=O)c3ccccc32)ccc1Cl (configuration not stated) [chlorthalidone] (10 µM)	0.13	78.5% (inactive)
CNC(=O)c1ccc2c(c1)S(=O)(=O)c1ccccc1C2=O (10 µM)	-0.0141	108% (inactive)
COc1c(O[C@@H]2O[C@H](CO)[C@@H](O)[C@H](O)[C@H]2O)cc2c(c1OC)-c1ccc(SC)c(=O)cc1[C@@H](NC(C)=O)CC2 [thiocolchicoside] (10 µM)	-0.00288	114% (inactive)
Cc1ccc(-c2cc(C(F)(F)F)nn2-c2ccc(S(N)(=O)=O)cc2)cc1 [celecoxib] (10 µM)	0.193	102% (inactive)
CCOCOC[C@H](C[C@H](C)C(=O)NO)NC(=O)c1ccc(Oc2ccccc2)cc1 (10 µM)	0.131	98.5% (inactive)
c1cc(-c2cnn3cc(-c4ccc(N5CCNCC5)cc4)cnc23)c2cccnc2c1 (0.833333 µM)	-0.148	103% (inactive)
CC(C)C[C@@H](N)C(=O)N[C@H]1C(=O)N[C@@H](CC(N)=O)C(=O)N[C@H]2C(=O)N[C@H]3C(=O)N[C@H](C(=O)N[C@H](C(=O)O)c4cc(O)cc(O)c4-c4cc3ccc4O)[C@H](O)c3ccc(c(Cl)c3)Oc3cc2cc(c3O[C@@H]2O[C@H](CO)[C@@H](O)[C@H](O)[C@H]2O[C@H]2C[C@](C)(N)[C@H](O)[C@H](C)O2)Oc2ccc(cc2Cl)[C@H]1O [norvancomycin] (10 µM)	0.00559	100% (inactive)
COc1c(Nc2ccc(S(C)(=O)=O)nc2C)ncnc1OC1CCN(C(=O)OC(C)C)CC1 (10 µM)	-0.00778	100% (inactive)
CCN[C@H]1C[C@H](C)S(=O)(=O)c2sc(S(N)(=O)=O)cc21 [dorzolamide] (10 µM)	0.0923	100% (inactive)
Cn1ncc2c(N3CCOCC3)nc(-c3cccc(O)c3)nc21 (10 µM)	-0.103	114% (inactive)

SMILES	morphology score [1]	SARS-CoV-2 infection rate [2]
CC(=O)NC1CCSC1=O (configuration not stated) [citiolone] (10 µM)	-0.0164	107% (inactive)
COC(=O)[C@H](Cc1ccccc1)NC(=O)[C@@H](N)CC(=O)O [aspartame] (10 µM)	0.172	106% (inactive)
O=C1OC(CN2CCOCC2)CN1/N=C/c1ccc([N+](=O)[O-])o1 (configuration not stated) [furaltadone] (10 µM)	0.0402	97% (inactive)
CC(C)Cn1cnc2c(N)nc3ccccc3c21 [imiquimod] (10 µM)	0.0803	106% (inactive)
CC12CC3CC(C)(C1)CC(N)(C3)C2 [memantine] (10 µM)	0.0122	110% (inactive)
COC[C@H]1OC(=O)c2coc3c2[C@@]1(C)C1=C(C3=O)[C@@H]2CCC(=O)[C@@]2(C)C[C@H]1OC(C)=O [wortmannin] (0.833333 µM)	0.26	79.5% (inactive)
Cc1ccc(/C=C2/C(=O)C3(C)CCC2C3(C)C)cc1 (configuration not stated) [3-(4-methylbenzylidene)camphor] (10 µM)	-0.0397	114% (inactive)
C#CCN1C(C)=C(C(=O)OC)C(c2cccc([N+](=O)[O-])c2)C(C(=O)OCC)=C1C (configuration not stated) (10 µM)	0.0591	87.5% (inactive)
CC(C)(C)NCC(O)COc1cccc2c1CCC(=O)N2 (configuration not stated) [carteolol] (10 µM)	0.111	96.5% (inactive)
CCOc1ccc(Nc2nc(-c3c(C)nc4ccccn34)cs2)cc1 (0.833333 µM)	-0.00134	102% (inactive)
CN1C(=O)N[C@H](Cc2c[nH]c3c(Cl)cccc23)C1=O [necrostatin-2] (10 µM)	0.131	95% (inactive)
CN1C(=O)/C(=C2/C(=O)Nc3ccccc32)c2ccccc21 [meisoindigo] (0.833333 µM)	0.0882	96.5% (inactive)
NC[C@H]1O[C@H](O[C@H]2[C@H](O)[C@@H](O[C@H]3O[C@H](CO)[C@@H](O)[C@H](N)[C@H]3O)[C@H](N)C[C@@H]2N)[C@H](N)C[C@@H]1O [tobramycin] (10 µM)	0.095	113% (inactive)
CC[n+]1c(-c2ccccc2)c2cc(N)ccc2c2ccc(N)cc21 [homidium] (10 µM)	0.276	99.5% (inactive)
CC(C)n1c(=O)n(C(=O)N[C@H]2C[C@H]3CC[C@@H](C2)N3C)c2ccccc21 (10 µM)	0.0156	106% (inactive)
COc1cc2c(CCNC(C)=O)c[nH]c2cc1Cl [6-chloromelatonin] (10 µM)	0.0228	104% (inactive)
O=C(/C=C/c1ccccc1)NCCO [brolitene] (10 µM)	0.199	93.5% (inactive)
CC(C)=CCC/C(C)=C/CNCCNC1C2CC3CC(C2)CC1C3 (configuration not stated) (10 µM)	0.122	94.5% (inactive)
C#Cc1cccc2c1c(C(=O)c1ccc(Cn3c(C)nc4cnccc43)c(F)c1)cn2C(=O)N(C)C (10 µM)	0.159	106% (inactive)
Nc1nc(N)c2nc(-c3ccccc3)c(N)nc2n1 [triamterene] (0.833333 µM)	-0.174	118% (inactive)
CC(C)CCNc1ncccc1C(=O)N1CCN(Cc2ccccc2)CC1 (10 µM)	-0.0116	114% (inactive)

SMILES	morphology score [1]	SARS-CoV-2 infection rate [2]
O=C(O)c1cn(C2CC2)c2cc(N3CCNCC3)c(F)cc2c1=O [ciprofloxacin] (10 µM)	0.046	106% (inactive)
CCOC(=O)[C@]12CC1/C(=N\O)c1ccccc1O2 (some centres not stated) (10 µM)	0.224	90.5% (inactive)
C[C@H](Nc1ncnc2nc[nH]c12)c1cc2cccc(Cl)c2c(=O)n1-c1ccccc1 [duvelisib] (0.833333 µM)	0.0653	99% (inactive)
CNS(=O)(=O)Cc1ccc2[nH]cc(CCN(C)C)c2c1 [sumatriptan] (10 µM)	0.205	98% (inactive)
CCC(C)(C)C(=O)C(=O)N1CCC[C@H]1C(=O)OCCCc1cccnc1 (10 µM)	-0.0394	116% (inactive)
Cc1cccc(C)c1NC(=O)c1ccc(N)cc1 [ameltolide] (10 µM)	-0.146	109% (inactive)
O=C(COc1ccc(C(=O)c2ccccc2)cc1)NC1CCN(Cc2ccccc2)CC1 [adiporon] (10 µM)	0.0636	106% (inactive)
Cn1ccc2cc(NC(=O)Nc3cccnc3)ccc21 (10 µM)	-0.0432	117% (inactive)
O=C(NCC1CCOCC1)c1cnc(Nc2ccc(Cl)cc2Cl)nc1C(F)(F)F (10 µM)	0.326	96% (inactive)
Cc1oc2ccccc2c1CNC(=O)NCc1cccs1 (10 µM)	0.0505	100% (inactive)
CCCC(CCC)C(=O)Nc1ccn([C@@H]2O[C@H](CO)[C@@H](O)C2(F)F)c(=O)n1 (0.833333 µM)	0.0484	100% (inactive)
C=C(c1ccc(C(=O)O)cc1)c1cc2c(cc1C)C(C)(C)CCC2(C)C [bexarotene] (10 µM)	0.18	108% (inactive)
CCOC(=O)c1cc(C#N)c(N2CCC(C(=O)NS(=O)(=O)Cc3ccccc3)CC2)nc1C (10 µM)	0.128	108% (inactive)
COc1cccc(Nc2ncnn3ccc(CN4CC[C@@H](N)[C@H](O)C4)c23)c1 (0.833333 µM)	-0.24	112% (inactive)
COc1ccc(-n2nc(CCC(=O)N(C)O)cc2-c2ccc(Cl)cc2)cc1 [tepoxalin] (0.833333 µM)	0.0433	104% (inactive)
CNCCCC1(c2ccccc2)OC(C)(C)c2ccccc21 (configuration not stated) [talopram] (10 µM)	-0.07	111% (inactive)
C[C@]12CC[C@@H]3c4ccc(OS(=O)(=O)O)cc4CC[C@H]3[C@@H]1CCC2=O [estropipate] (10 µM)	0.227	99% (inactive)
Cc1c(C(=O)NN2CCCCC2)nn(-c2ccc(Cl)cc2Cl)c1-c1ccc(I)cc1 (10 µM)	0.254	93% (inactive)
CCN(CC)CCOc1ccc2c(c1)C(=O)c1cc(OCCN(CC)CC)ccc1-2 [tilorone] (0.833333 µM)	0.187	105% (inactive)
